GLP1R inv ag: acts as inverse agonist at human GLP-1 receptor. P43220. HEK293 GLP-1R CRE-luciferase, luminescence, 24 h; GLP-1R form is constitutively active. Potency, µM (top dose mostly 38.3 µM), for the others: top-dose activity change, negative = inhibition, actives largely listed as inhibitors. 410,000 tested, 1.6% active; further: on the % scale 0 is the no-effect control and ±100 the full control effect; nearly all actives have a fitted effect of over 55% in size
Target sequence (P43220 whole entry, looked up): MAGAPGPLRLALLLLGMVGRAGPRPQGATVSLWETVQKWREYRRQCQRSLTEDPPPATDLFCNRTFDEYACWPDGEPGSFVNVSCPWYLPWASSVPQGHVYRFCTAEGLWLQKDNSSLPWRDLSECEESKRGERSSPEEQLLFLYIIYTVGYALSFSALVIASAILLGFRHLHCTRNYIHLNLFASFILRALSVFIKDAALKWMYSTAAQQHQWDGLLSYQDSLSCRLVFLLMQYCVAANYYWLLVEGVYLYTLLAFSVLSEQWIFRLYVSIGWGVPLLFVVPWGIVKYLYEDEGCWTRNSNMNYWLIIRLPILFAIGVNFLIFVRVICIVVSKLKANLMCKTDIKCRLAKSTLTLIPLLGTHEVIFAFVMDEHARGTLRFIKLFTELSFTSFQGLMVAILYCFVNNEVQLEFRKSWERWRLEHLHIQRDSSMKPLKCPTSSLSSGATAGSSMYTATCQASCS
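Inverse agonists were sought by their lowering of basal cAMP reporter luciferase output in HEK293 cells stably carrying constitutively active human GLP-1R, after 24 h compound treatment.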
Gal4-VP16 FLuc: Gal4-VP16 reporter inhibition counter-screen; Drosophila S2 Gal4-VP16 UAS-luciferase, luminescence, 20 h; Potency, µM (top dose mostly 53.6 µM), for inactives: at the highest dose activity, negative = inhibition, most hits filed as inhibitors; 310,000 tested, 3.5% active;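 further: Gal4-VP16 expression switched on by copper sulfate through the metallothionein promoter; on the % scale 0 is the no-effect control and ±100 the full control effect; nearly all actives have a fitted effect of over 50% in size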
RORgamma inh: blocks mouse ROR gamma transcriptional activity. AID 2551. 310,000 tested, 5.4% active. Drosophila S2 Gal4-RORgamma UAS-luciferase reporter, 20 h. Potency, µM (titrated, usually from 53.6 µM), without a hit: at the top dose activity change, negative = inhibition, actives largely listed as inhibitors; further: on the % scale 0 is the no-effect control and ±100 the full control effect; nearly all actives have a fitted effect of over 60% in size
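Luminescence from a UAS-regulated Photinus luciferase reporter in stably transfected Drosophila Schneider cells is measured; decreased signal marks ROR gamma inhibition. Fusion expression is induced by 700 uM copper sulfate for 20 hr.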
GLP1R cytotox: cytotoxicity counter-screen for GLP-1 receptor inverse agonists. HEK293 cAMP-luciferase reporter cells, luminescence, 24 h. Potency, µM (series often up to 38.3 µM), without a hit: at the highest dose activity change, negative = inhibition, actives largely listed as inhibitors. 410,000 tested, 0.13% active. AID 624418;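 further: loss of luciferase light is scored as toxicity; on the % scale 0 is the no-effect control and ±100 the full control effect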
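Compound-treated cells are incubated 24 hr at 37 deg C under 5% CO2 after a 12 hour attachment period, then luciferase detection reagent is added and luminescence is measured following 12 min at room temperature; lowered signal indicates toxicity.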
GLP1R ag: activates the human GLP-1 receptor; Potency, µM (top dose mostly 45.6 µM), without a hit: at the highest dose activation, usual class: activators; 380,000 tested, 0.007% active; AID 624172; HEK293 GLP-1R CRE-luciferase, luminescence, 4-6 h; cells express a hypersensitive GLP-1R form; further: % of control where 0% means no effect
An asterisk follows results filed as active; ? = inconclusive; . = not tested or not shown; [ ] = remark or other dose. Compounds with a hit are over-represented: about 5.9% of the library has one in this group of screens. The call rests on the fitted dose curve; in most records, active means well fitted curve in the direction sought with a large enough effect; inconclusive means small, poorly fitted or top-dose-only effect, or another doubt; inactive means no such curve, though single readings can be large; an effect the other way counts as inactive or inconclusive. Potency means the concentration at half of the fitted maximal effect.

SMILES	GLP1R inv ag	Gal4-VP16 FLuc	RORgamma inh	GLP1R cytotox	GLP1R ag
COc1ccc(-c2nn(-c3ccc(C)c(Cl)c3)c3c2cnc2cc(OC)c(OC)cc23)cc1	-7%	.	.	-1%	.
Cc1cc(-c2cccs2)c(C#N)c(=S)[nH]1	4%	?	10µM*	1%	7%
Cc1cc(C)c(N2CCN(S(=O)(=O)N3CCCCCC3)CC2)c(C)c1	10µM*	-17%	-14%	18%	-18%
CCN(CC)CCNC(=O)c1ccc(NC(=O)c2cccc(S(=O)(=O)Nc3ccc(C)cc3)c2)cc1	?	16µM*	-105%	-3%	11%
Cc1ccc2nc(-c3ccc(NC(=S)NCCC(C)C)cc3)sc2c1	0%	.	.	-17%	22%
CCCOc1ccc(Cn2cnc3ccccc32)cc1	0%	?	16µM*	-5%	21%
CCc1ccc(C(=O)CSc2n[nH]c(-c3ccncc3)n2)cc1	2%	11µM*	39%	-11%	3%
COc1cccc(CCc2ccccc2OCC[C@@H]2C[C@@H](O)CN2C)c1	.	3%	7.1µM*	.	.
COc1cccc(CNC(=O)CC(c2ccc(F)cc2)N2Cc3ccccc3C2=O)c1 (stereo unspecified)	?	.	.	-3%	.
S=C(NCCc1ccc(Cl)cc1)NCc1ccccc1	?	?	?	?	-7%
CNCC(O)CN(c1ccccc1)c1ccccc1 (stereo unspecified)	6.3µM*	3%	40%	-2%	1%
S=C(NC1CCCCC1)N1CCCCC1	-10%	9%	-38%	-8%	9%
COC(=O)C1=C(C(=O)OC)[C@@H]2N(Cc3ccccc3)c3ccccc3[C@@]23C[C@@H](C(=O)OC)N(C(=O)c2cc(C)oc2C)C3=N1	11µM*	.	.	-3%	-3%
CC1CCC(NC(=O)c2ccc(CS(=O)(=O)c3ccc(Cl)cc3)o2)CC1 (stereo unspecified)	?	.	.	-17%	.
C#CCN(C(=O)c1cc(COc2cccc(C(F)(F)F)c2)on1)C1CCCCC1	?	?	?	7%	1%
CCCCN1C(=O)Cc2c1nc(N)c1c(N)nc(N(CCC)CCC)c(C#N)c21	-16%	22µM*	?	7%	-3%
CC(C)n1c(/C=C/c2ccccc2)nc2ccccc21	?	16µM*	13µM*	0%	19%
COc1ccc(-c2nc3ccccc3c(=O)n2CCOc2c(C)cccc2C)cc1	31%	1%	-1%	-8%	1%
Cc1cccc(NC(=S)NC2CCSc3ccccc32)c1 (stereo unspecified)	-44%	5.6µM*	3.5µM*	?	22%
COC(=O)c1ccc2nc(NC(=O)C(C)(C)C)sc2c1	?	7.1µM*	2µM*	4%	-5%
CCOC(=O)C1CCN(C(=S)Nc2cccc(C)c2C)CC1	-22%	-9%	11µM*	-4%	0%
N#CC1=C(S)N=C(N)C(c2nc(-c3ccccc3)cs2)C12CCCCC2 (stereo unspecified)	27%	?	10µM*	-3%	-15%
COc1cc(NS(=O)(=O)c2cc(C)ccc2OC)c(OC)cc1Cl	-42%	4%	6%	0%	1%
CC1(C)COCN1S(=O)(=O)c1ccc(C(=O)Nc2nnc(-c3ccc(Cl)s3)o2)cc1	?	0.13µM*	0.11µM*	?	-14%
O=C1[C@H]2[C@H]3[C@H](O)[C@H](O)C/C(=N/OC[C@@H](O)COCc4ccco4)[C@H]3CC[C@@H]2C(=O)N1Cc1ccc2c(c1)OCO2	.	-5%[10 µM]	0%[10 µM]	.	.
SMILES	GLP1R inv ag	Gal4-VP16 FLuc	RORgamma inh	GLP1R cytotox	GLP1R ag
COc1ccc(-c2nnn(CC(=O)N(Cc3ccco3)C(C(=O)NCC3CCCO3)c3ccco3)n2)cc1 (stereo unspecified)	2%	4%	8%[10 µM]	-2%	18%
Cc1c(C(=O)Nc2ccccc2Br)oc2ccc(S(=O)(=O)N3CCCCCC3)cc12	17%	.	.	8%	.
Cc1cc(N2CCCCC2)n2ncc(-c3ccc(Cl)cc3)c2n1	0%	?	37%	2%	6%
Cc1nc2c(-c3ccccc3)cnn2c(N)c1-c1ccccc1	?	?	0.79µM*	5%	7%
CO[C@H]1[C@@H](O)[C@H](N)[C@@H](O[C@H]2O[C@@H]([C@H](C)N)CC[C@H]2N)[C@H](O)[C@@H]1N(C)C(=O)CN	.	.	.	.	-2%
Cn1c(=O)oc2cc(S(=O)(=O)NC(Cc3ccccc3)C(=O)Nc3ccc(F)cc3)ccc21 (stereo unspecified)	5%	.	.	-2%	.
CCCc1cc(-c2n[nH]c(=S)n2-c2cccc(C)c2)cs1	-6%	?	1.4µM*	8%	13%
CCC1CN(C(=O)N2CCC(C(=O)N3CCN(c4ccccc4)CC3)CC2)c2ccccc2O1 (stereo unspecified)	-28%	.	.	-5%	.
Cc1nnsc1C(=O)N/N=C/c1ccc2ccccc2c1O	?	2.8µM*	4.5µM*	7%	-7%
C/C(=C\c1ccccc1)C(=O)Nc1nccs1	?	?	6.3µM*	4%	12%
COC(=O)c1ccc(-n2cc(-c3ccc(OC)cc3)[nH]c2=S)cc1	2%	?	3.2µM*	-14%	3%
O=C(NC1CCN(Cc2ccc(F)cc2)CC1)c1ccccc1	5%	-5%	-14%	-5%	0%
O=C(COc1ccccc1)Nc1nnc(-c2ccc(F)cc2)o1	13%	6.3µM*	?	-8%	0%
Cc1cc(Nc2ccc(F)cc2)nc(-n2nc(C)cc2C)n1	-23%	.	.	-5%	.
O=C(CN1C(=O)c2ccccc2S1(=O)=O)NCc1ccccc1Cl	0%	1%	26%	1%	8%
C[C@@H]1CC2(OC3C[C@@]4(C)C5=CC[C@H]6C(C)(C)C(O[C@@H]7OC[C@@H](O)[C@H](O)[C@H]7O)CC[C@@]67C[C@@]57CC[C@]4(C)C31)OC(O)C1(C)OC21 (stereo partly specified)	.	-13%	-8%	.	.
O=C(Cn1c(=O)n(Cc2ccco2)c(=O)c2oc3ccccc3c21)Nc1ccc(F)c(Cl)c1	5%	.	.	-4%	.
COc1ccc(OCCCC(=O)Nc2cc(S(=O)(=O)N3CCCCC3)ccc2C)cc1	5.6µM*	.	.	2%	-5%
CN(Cc1ccco1)c1cc(-c2ccc3c(c2)OCO3)ncn1	.	-18%	-34%	.	.
C=C(C)CNC(=S)N/N=C(\C)c1ccc(OC)cc1	5.6µM*	5µM*	2.2µM*	?	-1%
C=C(C)Cn1c(-c2ccccc2)nc2ccccc21	?	?	14µM*	16%	27%
Cc1ccc(C(c2nnnn2C(C)(C)C)N(Cc2ccco2)Cc2cccs2)cc1 (stereo unspecified)	?	7.1µM*	10µM*	-8%	-4%

Assay outcomes from PubChem BioAssay.
